From the supplement of paper PMC8728848
This is one part of a sample in which the strongest signals are shown more often than they occur.

How the values were obtained:
Assay in all cases: glycan array binding signal (z-score within array); higher = stronger binding
Settings in all cases: glycan notation: IUPAC condensed, linker removed
Fuc(a1-2)Gal(b1-3)GalNAc = target: Fuc(a1-2)Gal(b1-3)GalNAc
How it was run: (§1)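 Glycan array data came from 3228 arrays in the Consortium for Functional Glycomics database, and only arrays with an available protein sequence were kept. Glycan names were put into IUPAC-condensed notation, and columns mapping to the same glycan were averaged. The binding signal is a within-array Z-score, averaged across arrays of one protein sequence run at different concentrations or buffers and across linkers. A negative Z-score can be read as non-binding.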

[1] = target: Fuc(a1-2)Gal(b1-3)[Fuc(a1-4)]GlcNAc(b1-3)[Gal(b1-4)GlcNAc(b1-6)]Gal(b1-4)Glc
How it was run: as §1

[2] = target: Fuc(a1-2)[Gal(a1-3)]Gal(b1-4)GlcNAc(b1-6)GalNAc
How it was run: as §1

[3] = target: Fuc(a1-2)[GalNAc(a1-3)]Gal(b1-3)GalNAc(a1-3)[Fuc(a1-2)]Gal(b1-4)GlcNAc
How it was run: as §1

[4] = target: Fuc(a1-2)[GalNAc(a1-3)]Gal(b1-3)GlcNAc
How it was run: as §1

[5] = target: Fuc(a1-2)[GalNAc(a1-3)]Gal(b1-3)GlcNAc(b1-6)GalNAc
How it was run: as §1

[6] = target: Fuc(a1-2)[GalNAc(a1-3)]Gal(b1-4)GlcNAc(b1-3)Gal(b1-4)GlcNAc
How it was run: as §1

[7] = target: Fuc(a1-2)[GalNAc(a1-3)]Gal(b1-4)GlcNAc(b1-3)Gal(b1-4)GlcNAc(b1-3)Gal(b1-4)GlcNAc
How it was run: as §1

[8] = target: Fuc(a1-2)[GalNAc(a1-3)]Gal(b1-4)GlcNAc(b1-6)GalNAc
How it was run: as §1

[9] = target: Fuc(a1-2)[GalNAc(a1-3)]Gal(b1-4)[Fuc(a1-3)]GlcNAc
How it was run: as §1

[10] = target: Gal(a1-3)Gal(b1-3)GlcNAc(b1-6)GalNAc
How it was run: as §1

Gal(a1-3)Gal(b1-4)Glc = target: Gal(a1-3)Gal(b1-4)Glc
How it was run: as §1

Gal(a1-4)GlcNAc = target: Gal(a1-4)GlcNAc
How it was run: as §1

[11] = target: Gal(b1-3)GlcNAc(b1-6)[Gal(b1-3)]GalNAc
How it was run: as §1

Gal(b1-4)Glc6S = target: Gal(b1-4)Glc6S
How it was run: as §1

Gal(b1-4)GlcNAc(b1-2)Man = target: Gal(b1-4)GlcNAc(b1-2)Man
How it was run: as §1

[12] = target: Gal(b1-4)GlcNAc(b1-2)[Gal(b1-4)GlcNAc(b1-4)]Man(a1-3)[Gal(b1-4)GlcNAc(b1-2)Man(a1-6)]Man(b1-4)GlcNAc(b1-4)GlcNAc
How it was run: as §1

[13] = target: Gal(b1-4)GlcNAc(b1-2)[Gal(b1-4)GlcNAc(b1-4)]Man(a1-3)[GlcNAc(b1-4)][Gal(b1-4)GlcNAc(b1-2)[Gal(b1-4)GlcNAc(b1-6)]Man(a1-6)]Man(b1-4)GlcNAc(b1-4)GlcNAc
How it was run: as §1

[14] = target: Gal(b1-4)GlcNAc(b1-3)Gal(b1-4)GlcNAc(b1-3)Gal(b1-4)GlcNAc(b1-2)Man(a1-3)[Gal(b1-4)GlcNAc(b1-3)Gal(b1-4)GlcNAc(b1-3)Gal(b1-4)GlcNAc(b1-2)Man(a1-6)]Man(b1-4)GlcNAc(b1-4)[Fuc(a1-6)]GlcNAc
How it was run: as §1

[15] = target: Gal(b1-4)GlcNAc(b1-6)[Gal(b1-4)GlcNAc(b1-3)]GalNAc
How it was run: as §1

[16] = target: Gal3S(b1-4)[Fuc(a1-3)]GlcNAc6S
How it was run: as §1

Gal3S4S(b1-4)GlcNAc = target: Gal3S4S(b1-4)GlcNAc
How it was run: as §1

GalNAc3S(b1-4)GlcNAc = target: GalNAc3S(b1-4)GlcNAc
How it was run: as §1

GalNAc6S(b1-4)GlcNAc = target: GalNAc6S(b1-4)GlcNAc
How it was run: as §1

[17] = target: GlcNAc(b1-2)Man(a1-3)[GlcNAc(b1-2)Man(a1-6)]Man(b1-4)GlcNAc(b1-4)GlcNAc
How it was run: as §1

GlcNAc(b1-6)GalNAc = target: GlcNAc(b1-6)GalNAc
How it was run: as §1

Kdn(a2-3)Gal(b1-3)GalNAc = target: Kdn(a2-3)Gal(b1-3)GalNAc
How it was run: as §1

[18] = target: Man(a1-2)Man(a1-3)[Man(a1-2)Man(a1-6)]Man
How it was run: as §1

[19] = target: Man(a1-3)[Man(a1-6)]Man(a1-6)[Man(a1-3)]Man(b1-4)GlcNAc(b1-4)GlcNAc
How it was run: as §1

[20] = target: Neu5Ac(a2-3)Gal(b1-3)GlcNAc(b1-3)Gal(b1-3)GlcNAc
How it was run: as §1

[21] = target: Neu5Ac(a2-3)Gal(b1-3)GlcNAc(b1-4)Gal(b1-4)Glc
How it was run: as §1

[22] = target: Neu5Ac(a2-3)Gal(b1-4)GlcNAc(b1-2)Man(a1-3)[GlcNAc(b1-4)][Neu5Ac(a2-3)Gal(b1-4)GlcNAc(b1-2)Man(a1-6)]Man(b1-4)GlcNAc(b1-4)GlcNAc
How it was run: as §1

[23] = target: Neu5Ac(a2-3)Gal(b1-4)GlcNAc(b1-2)Man(a1-3)[Neu5Ac(a2-3)Gal(b1-4)GlcNAc(b1-2)Man(a1-6)]Man(b1-4)GlcNAc(b1-4)[Fuc(a1-6)]GlcNAc
How it was run: as §1

[24] = target: Neu5Ac(a2-3)Gal(b1-4)GlcNAc(b1-2)[Neu5Ac(a2-3)Gal(b1-4)GlcNAc(b1-6)]Man(a1-6)[Neu5Ac(a2-3)Gal(b1-4)GlcNAc(b1-2)Man(a1-3)]Man(b1-4)GlcNAc(b1-4)GlcNAc
How it was run: as §1

[25] = target: Neu5Ac(a2-3)Gal(b1-4)[Fuc(a1-3)]GlcNAc(b1-3)Gal(b1-4)GlcNAc
How it was run: as §1

[26] = target: Neu5Ac(a2-3)Gal6S(b1-4)GlcNAc
How it was run: as §1

Neu5Ac(a2-3)GalNAc = target: Neu5Ac(a2-3)GalNAc
How it was run: as §1

Neu5Ac(a2-6)Gal(b1-4)Glc = target: Neu5Ac(a2-6)Gal(b1-4)Glc
How it was run: as §1

[27] = target: Neu5Ac(a2-6)Gal(b1-4)GlcNAc(b1-2)Man(a1-6)Man(b1-4)GlcNAc(b1-4)GlcNAc
How it was run: as §1

[28] = target: Neu5Ac(a2-6)Gal(b1-4)GlcNAc(b1-2)[Neu5Ac(a2-6)Gal(b1-4)GlcNAc(b1-4)]Man(a1-3)[GlcNAc(b1-4)][Neu5Ac(a2-6)Gal(b1-4)GlcNAc(b1-4)Man(a1-6)]Man(b1-4)GlcNAc(b1-4)GlcNAc
How it was run: as §1

[29] = target: Neu5Ac(a2-6)Gal(b1-4)GlcNAc(b1-3)Gal(b1-4)GlcNAc
How it was run: as §1

[30] = target: Neu5Ac(a2-6)Gal(b1-4)GlcNAc(b1-3)Gal(b1-4)GlcNAc(b1-3)GalNAc
How it was run: as §1

Neu5Ac(a2-6)GalNAc = target: Neu5Ac(a2-6)GalNAc
How it was run: as §1

[31] = target: Neu5Ac(a2-8)Neu5Ac(a2-8)Neu5Ac(a2-8)Neu5Ac(a2-3)[GalNAc(b1-4)]Gal(b1-4)Glc
How it was run: as §1

[32] = target: Neu5Ac9Ac(a2-3)Gal(b1-4)GlcNAc
How it was run: as §1

[33] = target: Neu5Gc(a2-8)Neu5Gc(a2-6)Gal(b1-4)GlcNAc
How it was run: as §1

B1: Cohesin-marm-DC-ASGPR-CRD (protein)
chain: LDITSHHHHHHDDLDAVRIKVDTVNAKPGDTVRIPVRFSGIPSKGIANCDFVYSYDPNVLEIIEIEPGDIIVDPNPDKSFDTAVYPDRKIIVFLFAEDSGTGAYAITKDGVFATIVAKVKEGAPNGLSVIKFVEVGGFANNDLVEQKTQFFDGGVNVGDTTEPATPTTPVTTPTTTDDLDAASCPINWVEHQGSCYWFSRSGKTWPEAERYCQLENTHLVVINSREEQNFVQAHLGSAYTWMGLSDPEGVWKWVDGTDYSSGFQNWKPGQPDDWQGHGLGGGEDCAHFHPDGRWNDDVCQRSYHWVCEAGLTQASQDSH
glycan array binding signal (z-score) (Fuc(a1-2)Gal(b1-3)GalNAc): -0.443
glycan array binding signal (z-score) [1]: -0.444
glycan array binding signal (z-score) [2]: -0.449
glycan array binding signal (z-score) [3]: 3.71
glycan array binding signal (z-score) [4]: 2.96
glycan array binding signal (z-score) [5]: 2.04
glycan array binding signal (z-score) [6]: 2.91
glycan array binding signal (z-score) [7]: 2.99
glycan array binding signal (z-score) [8]: 2.6
glycan array binding signal (z-score) [9]: 3.78
glycan array binding signal (z-score) [10]: 2.92
glycan array binding signal (z-score) (Gal(a1-3)Gal(b1-4)Glc): -0.398
glycan array binding signal (z-score) (Gal(a1-4)GlcNAc): -0.402
glycan array binding signal (z-score) [11]: -0.041
glycan array binding signal (z-score) (Gal(b1-4)Glc6S): -0.377
glycan array binding signal (z-score) (Gal(b1-4)GlcNAc(b1-2)Man): 3.13
glycan array binding signal (z-score) [12]: -0.44
glycan array binding signal (z-score) [13]: -0.305
glycan array binding signal (z-score) [14]: -0.304
glycan array binding signal (z-score) [15]: -0.405
glycan array binding signal (z-score) [16]: -0.069
glycan array binding signal (z-score) (Gal3S4S(b1-4)GlcNAc): -0.425
glycan array binding signal (z-score) (GalNAc3S(b1-4)GlcNAc): -0.449
glycan array binding signal (z-score) (GalNAc6S(b1-4)GlcNAc): 3
glycan array binding signal (z-score) [17]: -0.449
glycan array binding signal (z-score) (GlcNAc(b1-6)GalNAc): 2.94
glycan array binding signal (z-score) (Kdn(a2-3)Gal(b1-3)GalNAc): -0.362
glycan array binding signal (z-score) [18]: -0.447
glycan array binding signal (z-score) [19]: -0.452
glycan array binding signal (z-score) [20]: -0.433
glycan array binding signal (z-score) [21]: -0.449
glycan array binding signal (z-score) [22]: -0.448
glycan array binding signal (z-score) [23]: -0.449
glycan array binding signal (z-score) [24]: -0.331
glycan array binding signal (z-score) [25]: -0.388
glycan array binding signal (z-score) [26]: -0.447
glycan array binding signal (z-score) (Neu5Ac(a2-3)GalNAc): -0.435
glycan array binding signal (z-score) (Neu5Ac(a2-6)Gal(b1-4)Glc): -0.421
glycan array binding signal (z-score) [27]: -0.446
glycan array binding signal (z-score) [28]: -0.368
glycan array binding signal (z-score) [29]: -0.46
glycan array binding signal (z-score) [30]: -0.378
glycan array binding signal (z-score) (Neu5Ac(a2-6)GalNAc): 3.16
glycan array binding signal (z-score) [31]: 3.12
glycan array binding signal (z-score) [32]: -0.447
glycan array binding signal (z-score) [33]: -0.447
